Each structure is given as a SMILES string. Where “and” joins values, the source holds several entries; their conditions need not be identical. Identical values can stand only once. The panel holds about 83,000 compounds, 20% with a hit somewhere; the sample as a whole holds those more often.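 Growth was measured after 48 h exposure to one concentration of compound in 96-well plates. Values under 10 count as active.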 Some structures have more than one record in an assay (separate samples or runs), and their calls can disagree. Calls of active or inactive are those of the source.

Common to all, as to test: NCI-60 one-dose screen, 48 h (100 = growth as untreated, 0 = no growth, -100 = all killed)
One experiment relates to SR leukemia. Conditions: 10 µM.
The next experiment relates to RPMI-8226 leukemia. Conditions: 10 µM.
In the next experiment the test system is OVCAR-8 ovarian. Conditions: 10 µM.
Another experiment concerns OVCAR-5 ovarian. Conditions: 10 µM.
Another experiment has as its system OVCAR-4 ovarian. To be noted: 10 µM.
The test system of a further experiment is SK-OV-3 ovarian. Conditions: 10 µM. The procedure:
(§1) Growth inhibition of the SK-OV-3 human tumor cell line is measured as a screen for anti-cancer activity. Cells are grown in 96 well plates and exposed to the test compound for 48 hours. Compounds are tested at a single concentration, which is 10^-5 M for most compounds. The reported endpoint is percent growth (GI% or GIPRCNT), where numbers from 0 - 100% represent growth inhibition, and numbers from -100% - 0 represent cell death. For example, a value of 40 represents 60% growth inhibition. A value of 0 means no net growth occurred over the course of the experiment. A value of -40 indicates 40% of cells at the beginning of the experiment died by the end of the experiment. A value of -100 means all cells are dead at the end of the experiment.
(§2) NCI-60 Human Tumor Cell Lines Screen was performed using the standard one-dose NCI protocol, which is described in more detail at https://dtp.cancer.gov/discovery_development/nci-60/default.htm.
(§3) Compounds with GIPRCNT values below 10 were considered active. Activity score was based on GIPRCNT using the following formula: […]
(§4) Score is 0 for GIPRCNT values of 100 or above, 50 for GIPRCNT values of 0, and 100 for GIPRCNT values of -100.

Another experiment concerns IGROV1 ovarian. To be noted: 10 µM.
A further experiment has as its system OVCAR-3 ovarian. Conditions: 10 µM. The procedure:
as §1, with “OVCAR-3” for “SK-OV-3”
as §2, §3, §4

The next experiment deals with HS 578T breast. To be noted: 10 µM.
For a further experiment, the system named is NCI/ADR-RES ovarian. To be noted: 10 µM.
In the next experiment the test system is T-47D breast. Conditions: 10 µM.
For another experiment, the system named is BT-549 breast. To be noted: 10 µM.
In the next experiment the test system is MDA-MB-435 melanoma. To be noted: 10 µM.
Another experiment concerns SW-620 colon. To be noted: 10 µM.
Another experiment deals with MCF7 breast.
Another experiment has as its system HCT-116 colon. To be noted: 10 µM.
A further experiment relates to HCC-2998 colon. Conditions: 10 µM.
A further experiment has as its system KM12 colon. To be noted: 10 µM.

For the molecule `Cc1ccc(Sc2ccccc2N)cc1`, the growth was 71.6% (inactive) with SR leukemia; 89.8% (inactive) in the experiment on RPMI-8226 leukemia; 79.1% (inactive) in the experiment on OVCAR-8 ovarian; 82.7% (inactive) in the experiment on OVCAR-5 ovarian; 93.6% (inactive) in the experiment on OVCAR-4 ovarian; 94.9% (inactive) with SK-OV-3 ovarian. For the same molecule, the growth in the experiment with IGROV1 ovarian is 76.2% (inactive); with OVCAR-3 ovarian, 121% (inactive); in the experiment with HS 578T breast, 110% (inactive); with NCI/ADR-RES ovarian it was 84.3% (inactive); in the experiment on T-47D breast it was 99.8% (inactive); in the experiment on BT-549 breast, 89.8% (inactive). Besides, the growth is 120% (inactive) with MDA-MB-435 melanoma; 58.3% (inactive) in the experiment on SW-620 colon; 53.7% (inactive) in the experiment on MCF7 breast (10 µM); 55.8% (inactive) in the experiment on HCT-116 colon; 132% (inactive) in the experiment on HCC-2998 colon; 102% (inactive) in the experiment on KM12 colon.
On to `O=[N+]([O-])c1cc[n+]([O-])cc1`, for which the growth was 107% (inactive) in the experiment on SR leukemia; 102% (inactive) in the experiment with RPMI-8226 leukemia; 103% (inactive) in the experiment with OVCAR-8 ovarian; 145% (inactive) with OVCAR-5 ovarian; 111% (inactive) with OVCAR-4 ovarian; 130% (inactive) in the experiment with SK-OV-3 ovarian. Besides, the growth in the experiment with IGROV1 ovarian is 107% (inactive); in the experiment on OVCAR-3 ovarian, 114% (inactive); in the experiment on HS 578T breast, 104% (inactive); with NCI/ADR-RES ovarian it was 103% (inactive); in the experiment with T-47D breast, 120% (inactive); in the experiment on BT-549 breast, 92.4% (inactive). For the same molecule, the growth in the experiment with MDA-MB-435 melanoma is 112% (inactive); in the experiment on SW-620 colon, 99.3% (inactive); in the experiment with MCF7 breast (10 µM), 97.6% (inactive); with HCT-116 colon, 107% (inactive); with HCC-2998 colon, 97% (inactive); with KM12 colon it was 104% (inactive).
For `Cc1cc(N(CCOS(C)(=O)=O)CCOS(C)(=O)=O)ccc1C=Nc1ccc(-c2nc(Cc3ccccc3)sc2C)cc1`, the growth is 23.4% (inactive) in the experiment with SR leukemia; 62.3% (inactive) in the experiment with RPMI-8226 leukemia; 67% (inactive) in the experiment with OVCAR-5 ovarian; 3.43% (active) in the experiment on SK-OV-3 ovarian; 11.4% (inactive) with IGROV1 ovarian; 41.9% (inactive) in the experiment on OVCAR-3 ovarian. In addition, the growth with HS 578T breast is 79.8% (inactive); in the experiment on NCI/ADR-RES ovarian, 40.7% (inactive); with T-47D breast, 20.5% (inactive); in the experiment with BT-549 breast it was 52.8% (inactive); in the experiment on MDA-MB-435 melanoma, 63.2% (inactive); with SW-620 colon, 61.6% (inactive). The growth with MCF7 breast (10 µM) is 36.8% (inactive); with HCT-116 colon, 63.4% (inactive); in the experiment on HCC-2998 colon, -28.3% (active); with KM12 colon, 68.7% (inactive).
Take `C#CCN(Cc1ccc2nc(N)[nH]c(=O)c2c1)c1ccc(C(=O)NC(CCC(=O)O)C(=O)O)cc1` (stereo not given): the growth in the experiment with RPMI-8226 leukemia was 51.3% (inactive); in the experiment on OVCAR-8 ovarian, 39.3% (inactive); in the experiment on OVCAR-5 ovarian, 107% (inactive); in the experiment on OVCAR-4 ovarian, 103% (inactive); with SK-OV-3 ovarian, 49.7% (inactive); in the experiment on IGROV1 ovarian it was 109% (inactive). In addition, the growth in the experiment on OVCAR-3 ovarian is 67.2% (inactive); in the experiment with HS 578T breast, 88.9% (inactive); in the experiment with NCI/ADR-RES ovarian, 47.7% (inactive); in the experiment with BT-549 breast it was 76.9% (inactive); in the experiment with MDA-MB-435 melanoma, 90.7% (inactive); with SW-620 colon it was 61.8% (inactive). Further, the growth in the experiment with MCF7 breast (10 µM) was 22.4% (inactive); with HCT-116 colon it was 45.7% (inactive); in the experiment on HCC-2998 colon, 31.6% (inactive); with KM12 colon, 70.2% (inactive).
For `CN(C)CCOC1(Cc2ccc(Cl)cc2Cl)CCC(C(C)(C)C)CC1` (stereo not given), the growth was -34.8% (active) and -29.5% (active) in the experiment with SR leukemia; 11.6% (inactive) and -10% (active) in the experiment with RPMI-8226 leukemia; 36.5% (inactive) and -27.3% (active) in the experiment on OVCAR-8 ovarian; 43.8% (inactive) and 5.22% (active) with OVCAR-5 ovarian; 36.1% (inactive) and 15.1% (inactive) in the experiment on OVCAR-4 ovarian; 69.6% (inactive) and 57.8% (inactive) in the experiment with SK-OV-3 ovarian. In addition, the growth with IGROV1 ovarian was 41.7% (inactive) and 25.3% (inactive); in the experiment on OVCAR-3 ovarian it was 39.5% (inactive) and 11.1% (inactive); with HS 578T breast, 52.4% (inactive) and 49.6% (inactive); in the experiment on NCI/ADR-RES ovarian, 27% (inactive) and 44.4% (inactive); in the experiment on T-47D breast, -21.2% (active) and -41.1% (active); in the experiment on BT-549 breast, 58.8% (inactive) and 24% (inactive). Besides, the growth in the experiment with MDA-MB-435 melanoma was 11% (inactive) and -57.6% (active); in the experiment on SW-620 colon, -51.8% (active) and -57.6% (active); with MCF7 breast (10 µM) it was -46.4% (active) and -87.7% (active); with HCT-116 colon, 13.2% (inactive) and -81.3% (active); with HCC-2998 colon, -92.9% (active) and -95.5% (active); in the experiment on KM12 colon it was 20.2% (inactive) and -46.6% (active).
As to `CC1=CC(=C(c2ccc(N)cc2)c2ccc(N)cc2)C=CC1=N`, the growth with SR leukemia is 14.7% (inactive) and 24.8% (inactive); in the experiment with RPMI-8226 leukemia it was -15.6% (active) and 33.4% (inactive); in the experiment with OVCAR-8 ovarian, 6.23% (active) and 16% (inactive); with OVCAR-5 ovarian it was 46.8% (inactive) and 53.3% (inactive); with OVCAR-4 ovarian, 24.1% (inactive) and 33.7% (inactive); with SK-OV-3 ovarian, 38.2% (inactive). Moreover, the growth with IGROV1 ovarian was 70% (inactive); in the experiment with OVCAR-3 ovarian it was -35.6% (active) and 28.4% (inactive); in the experiment on HS 578T breast, 23.6% (inactive) and 89.5% (inactive); in the experiment with NCI/ADR-RES ovarian, 86.6% (inactive) and 101% (inactive); in the experiment with T-47D breast, 3.11% (active) and 11.3% (inactive); with BT-549 breast it was 5.57% (active) and 81.8% (inactive). For the same molecule, the growth with MDA-MB-435 melanoma was 13.6% (inactive) and 24% (inactive); in the experiment on SW-620 colon, 17.2% (inactive) and 39.1% (inactive); in the experiment with MCF7 breast (10 µM) it was 9.83% (active) and 19.6% (inactive); with HCT-116 colon, 14% (inactive) and 11.5% (inactive); in the experiment on HCC-2998 colon it was 21.1% (inactive) and 48.1% (inactive); in the experiment on KM12 colon, 0.202% (active) and 9.48% (active).
Take `COc1ccc(C(=O)C(CN(C)C)CN(C)C)cc1`: the growth in the experiment on SR leukemia was -46.3% (active); with RPMI-8226 leukemia, 64.3% (inactive); in the experiment with OVCAR-8 ovarian, 41.1% (inactive); with OVCAR-5 ovarian, 116% (inactive); in the experiment with OVCAR-4 ovarian it was -93.8% (active); in the experiment on SK-OV-3 ovarian, 108% (inactive). Moreover, the growth in the experiment on IGROV1 ovarian is 140% (inactive); in the experiment with OVCAR-3 ovarian it was -85% (active); with HS 578T breast, 83% (inactive); in the experiment on NCI/ADR-RES ovarian, 101% (inactive); with T-47D breast, 9.04% (active); in the experiment on BT-549 breast it was 112% (inactive). Moreover, the growth was 36.8% (inactive) in the experiment on MDA-MB-435 melanoma; -80.5% (active) with SW-620 colon; 14.3% (inactive) in the experiment on MCF7 breast (10 µM); 4.91% (active) in the experiment with HCT-116 colon; 109% (inactive) in the experiment on HCC-2998 colon; 108% (inactive) in the experiment on KM12 colon.
Regarding `COc1cc([C@@H]2c3cc4c(cc3[C@@H](Nc3ccc(NC(=O)c5cc([N+](=O)[O-])cn5C)cc3)[C@H]3COC(=O)[C@H]23)OCO4)cc(OC)c1O`, the growth in the experiment with MCF7 breast (100 µM) was 5.63% (active).
With `C=C1C(=O)OC2CC1C(OC(C)=O)C/C(C)=C/CC/C(C)=C\CCC2(C)O` (stereo not given), the growth in the experiment on SR leukemia was -25.1% (active); in the experiment on RPMI-8226 leukemia, -22.3% (active); with OVCAR-5 ovarian, 65.7% (inactive); in the experiment with OVCAR-4 ovarian, -0.648% (active); with SK-OV-3 ovarian it was 102% (inactive); in the experiment on OVCAR-3 ovarian it was 3.4% (active). Also, the growth with HS 578T breast is 72% (inactive); in the experiment with NCI/ADR-RES ovarian, 17.9% (inactive); in the experiment with T-47D breast it was 4.13% (active); in the experiment on BT-549 breast, -83.9% (active); in the experiment with MDA-MB-435 melanoma it was 18.6% (inactive); in the experiment with SW-620 colon it was 1.39% (active). Besides, the growth was 10.6% (inactive) in the experiment with MCF7 breast (10 µM); -90.9% (active) in the experiment on MCF7 breast (100 µM); -64.7% (active) in the experiment on HCT-116 colon; -51.2% (active) in the experiment on HCC-2998 colon; 23.2% (inactive) in the experiment on KM12 colon.

The values above are taken from PubChem BioAssay (NCI).
